# Assay results as given in PubChem BioAssay (NCI).
# The panel holds about 83,000 compounds, 20% with a hit somewhere; the sample as a whole holds those more often.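 Step 1: grow cells in 96-well plates. Step 2: add test compound at a single concentration. Step 3: incubate 48 h. Step 4: record percent growth.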 Unmarked numbers belong to inactive results. Active and inactive are the calls of the source. Rule for the calls: active = growth percent below 10; inactive = the rest.
# Columns and labels:
# Assay in all cases: NCI-60 one-dose screen, 48 h (100 = growth as untreated, 0 = no growth, -100 = all killed)
# Settings in all cases: 10 µM unless noted
# SR leukemia = tested on: SR leukemia
# OVCAR-8 ovarian = tested on: OVCAR-8 ovarian
# OVCAR-5 ovarian = tested on: OVCAR-5 ovarian
# OVCAR-4 ovarian = tested on: OVCAR-4 ovarian
# SK-OV-3 ovarian = tested on: SK-OV-3 ovarian
# IGROV1 ovarian = tested on: IGROV1 ovarian
# OVCAR-3 ovarian = tested on: OVCAR-3 ovarian
# NCI/ADR-RES ovarian = tested on: NCI/ADR-RES ovarian
# HS 578T breast = tested on: HS 578T breast
Compound,growth (SR leukemia),growth (OVCAR-8 ovarian),growth (OVCAR-5 ovarian),growth (OVCAR-4 ovarian),growth (SK-OV-3 ovarian),growth (IGROV1 ovarian),growth (OVCAR-3 ovarian),growth (NCI/ADR-RES ovarian),growth (HS 578T breast)
CCCCS(=O)(=O)Oc1ccc(-c2nc(C)c(C(=O)OCC)s2)cc1C=O,-14.3% (active),45.4%,94.5%,75.2%,109%,42.6%,65%,69%,
CCn1c(Sc2nnc(NC(=O)CCN3CCCC3)s2)nc2c1c(=O)n(C)c(=O)n2C,111%,103%,98.3%,105%,,115%,109%,109%,100%
O=C1Nc2ccccc2/C1=N/N=C/c1ccc(OC2OC(CO)C(O)C(O)C2O)cc1 (stereo unspecified),116%,102%,98.2%,115%,,116%,113%,106%,98.9%
COc1ccc(/C=C(\C#N)n2nnc3ccccc32)cc1,27%,19.6%,-13.4% (active),35.1%,,7.84% (active),-66.4% (active),0.0544% (active),-0.28% (active)
Cl.Fc1c[c-]c(-c2ccccn2)c(F)c1.[Pt].c1ccc(P(c2ccccc2)C([PH+](c2ccccc2)c2ccccc2)[PH+](c2ccccc2)c2ccccc2)cc1,23.3%,16.3%,22%,17.2%,,19.1%,11%,84.2%,12%
CN(C)CCn1cc(-c2ccc3c(Nc4ccc(CC(=O)Nc5cccc(F)c5)cc4)ncnc3c2)cn1,-20% [30 µM] (active),-29.2% [30 µM] (active),-91.8% [30 µM] (active),-76.5% [30 µM] (active),-26.4% [30 µM] (active),,-78% [30 µM] (active),52.4% [30 µM],-48.7% [30 µM] (active)
NC(N)=N/N=C(/c1ccccc1)c1ccc(N)cc1,88.8%,108%,103%,132%,99.3%,127%,,106%,150%
CCCCOC(=O)c1ccc(NC(=O)C(C)N2CCOCC2)cc1 (stereo unspecified),98.1%,95.6%,112%,124%,109%,103%,102%,101%,99%
O=C(/C=C/C12c3ccccc3C(c3ccccc31)C1C(=O)N(c3ccccc3)C(=O)C12)c1ccccc1 (stereo unspecified),14.2%,27.4%,-12.7% (active),34.1%,,-24.5% (active),-61.9% (active),14.2%,20.7%
NS(=O)(=O)Oc1ccc(NC(=O)C23CC4CC(CC(C4)C2)C3)cc1Cl,99%,98.4%,101%,83.9%,,95.9%,103%,93.6%,95.5%
CN1CCN(C2=C(Cl)C(=O)c3ccccc3C2=O)CC1,24.3%,67.1%,119%,84%,102%,60.7%,,69.8%,27.8%
Cc1cc(-c2noc(C(F)(F)F)n2)ccc1N1CCN(c2cc(C(=O)N(C)C)no2)CC1,52.9%,68.1%,102%,64.9%,,92.1%,83.9%,69.5%,89.1%
CN(C)CCC(O)(Cc1ccccc1)c1ccccc1 (stereo unspecified),102%,105%,103%,110%,99.6%,113%,,109%,99.8%
N#C/C=C(\c1ccc([N+](=O)[O-])cc1)n1nnc2cc(Cl)c(Cl)cc21,13%,15.7%,10.1%,0.234% (active),,-43% (active),-48% (active),-4.34% (active),27.8%
N=C(N)c1ccc(-c2ccc(-c3ccc(Cl)cn3)s2)cc1,6.63% (active),38%,52.2%,40%,,14.4%,4.7% (active),62.4%,63.2%
CCCCOc1nc2ccc(Cl)cc2cc1/C=C/C(=O)/C=C1/CC(c2cc3cc(Cl)ccc3nc2OCCCC)Nc2ccccc2N1 (stereo unspecified),91.2%,101%,93.8%,101%,86.1%,67.2%,102%,98.3%,
O=C1CSC(c2ccccc2)N1c1ccccc1 (stereo unspecified),88%,102%,103%,104%,100%,112%,112%,100%,86.8%
O=C(Oc1ccc[nH]c1=O)c1cc([N+](=O)[O-])cc([N+](=O)[O-])c1,136%,93.6%,106%,110%,116%,,113%,114%,124%
NS(=O)(=O)Oc1ccc(-c2sc3cc(O)ccc3c2C(=O)c2ccc(OCCN3CCCCC3)cc2)cc1,4.91% (active),63.9%,87.2%,58.4%,,75.6%,62.6%,80.4%,37.8%
COc1ccc(/C=C2\COc3ccc(O)c(O)c3C2=O)c(OC)c1,18.9%,41.5%,74.1%,47.3%,72.7%,,29.4%,57.8%,65.5%
Cl.Fc1c[c-]c(-c2ccccn2)c(F)c1.[Pt].c1ccc([PH+](C[PH+](c2ccccc2)c2ccccc2)c2ccccc2)cc1,-25.4% (active),-19.6% (active),-81.8% (active),-93.4% (active),,-75.9% (active),-93.8% (active),-38.8% (active),-25.2% (active)
O=C1c2cccc3c(-c4ccc(-c5nc6c7ccccc7c7ccccc7c6[nH]5)cc4)ccc(c23)C(=O)N1CCN1CCNCC1,5.99% (active),20.2%,108%,-23.2% (active),102%,72.4%,91.5%,57.8%,108%
N#C/C(=C\c1ccc2c(c1)OCO2)n1nnc2ccccc21,28%,17.7%,-17.5% (active),34.2%,,4.33% (active),-69% (active),6.26% (active),-4.27% (active)
N=C(N)c1ccc(-c2ccc(-c3ccc(Cl)cc3Cl)o2)cc1,2.97% (active),-23.5% (active),16%,-38.1% (active),,-76.6% (active),-40.2% (active),-46.8% (active),29.7%
C=CCN1C(=O)[C@]2(SC1=S)[C@H](c1cccc(Cl)c1)CN(C)[C@]21C(=O)NC2C=CC(Cl)=C[C@H]21 (stereo partly specified),-22.6% (active),56%,80.5%,49.4%,58%,48.3%,38.4%,38.7%,
COc1ccc(/C=C2\COc3ccc(O)cc3C2=O)c(OC)c1,19.5%,63.3%,94.3%,96.1%,58%,67.3%,27%,33%,66%
COc1cccc(/C=C2\COc3ccc(O)cc3C2=O)c1OC,5.49% (active),69%,89.7%,92.5%,92.9%,67.5%,,63.2%,73%
Cc1cc(C)on1,70.8%,92.4%,116%,98%,111%,110%,,109%,102%
N=C(N)c1ccc(-c2ccc(-c3ccc(Cl)c(Cl)c3)o2)nc1,1.79% (active),-16.1% (active),39%,-68.4% (active),,22.3%,-80.8% (active),32.2%,94.8%
